Reference: ChEMBL document CHEMBL4513216, “Probing the Open Global Health Chemical Diversity Library for Multistage-Active Starting Points for Next-Generation Antimalarials” (ACS Infect Dis, 2020)
Out of some 69,000 compounds screened, about 8,600 (12%) showed an effect of 50% or more. The list comes from a sample in which strong results are over-represented; it also holds similar structures and randomly drawn compounds.

test system: Plasmodium berghei; test: Screen against P. berghei liver stage (PbLuc), transformed with Luciferase, at 10uM; assay type: functional, HepG2; settings: tested at 10 uM

SMILES | INHIBITION [%]
CCO[C@H]1CN(C(=O)c2ccnnc2)[C@@H]2COC[C@H]12 | 13.6
CN(C)CCn1nc(C2CCN(Cc3ccccc3)C2)c2cccnc21 (stereo not given) | 28.3
O=C(c1ccncc1)N1CCN(c2ccc(F)cc2Cl)CC1 | 23.8
Cn1cnc2c1CCN(Cc1nc(-c3ccsc3)no1)C2 | 52.7
Cc1nc(CSCCC(=O)NCCNC(=O)OC(C)(C)C)cs1 | -30.7
CCC(CC)C(=O)c1c[nH]c(C(=O)N2CCN(c3ccccc3)CC2)c1 | -26.8
N#Cc1cccc(CS(=O)(=O)NCCC(O)c2ccccc2)c1 (stereo not given) | 24.5
Cc1nc(C)n(C2CCCN(C(=O)c3sccc3C)C2)n1 (stereo not given) | -19.6
Cc1ccc(-c2ccnc(NCC3(N(C)C)CCOCC3)n2)c(C)n1 | 19.2
Cc1cc(N2CCCC(c3[nH]ncc3Cc3ccccc3)C2)nc(N)n1 (stereo not given) | 86.8
Cc1nnc(N2C[C@H](OCC3CCCC3)[C@H]3OCCC[C@H]32)s1 | -34.7
Cc1cccc(NC(=O)N2CCC3(CC(=O)N(c4ccsc4)C3)C2)c1 (stereo not given) | 12.4
Cc1cn2c(n1)CCC(NC(=O)c1cncnc1C)C2 (stereo not given) | -0.219
CCc1cc(=O)[nH]c(-n2nc(C3CC3)cc2NC(=O)C2CC2)n1 | 91
O=C(NCC1CC2(CO1)CN(c1ncccn1)C2)C1CCC1 (stereo not given) | 27.6
CCS(=O)(=O)NCc1nc(C)cc(N2CCCC2)n1 | 25.1
COCCN(C)C[C@@H]1CN(C(=O)c2ccc(=O)n(C)c2)C[C@@H]1CO | 57.2
O=C(c1cc(Cl)c[nH]1)N1CCN(CCc2ccccn2)CC1 | 9.79
O=S(=O)(NCC(c1ccsc1)N1CCCCCC1)c1cccs1 (stereo not given) | 60
CC(C)n1c(=O)c2ccccc2n(CCN(C)C)c1=O | -0.29
O=C(COc1ccc2c(c1)OCC2O)NCc1ccco1 (stereo not given) | 10.6
Cc1noc(C)c1CN1CCc2ncc(CN3CCCC3)n2CC1 | 40.8
CCc1nnc(Nc2cccc(C3CCN(C)CC3)n2)s1 | 12.3
CN(C)CCN1C[C@@H]2CN(C(=O)c3ccsc3)C[C@@H]2C1=O | 3.47
O=C(Cc1ccccn1)NCC1OCCc2cn(CC3CC3)nc21 (stereo not given) | 3.25
COc1ccc(OC)c(C2CCN(C3CCOCC3)C2)c1 (stereo not given) | -68.6
Cc1ncsc1CCN(C)Cc1ccc(Br)o1 | 47.1

SMILES | INHIBITION [%]
Cc1ccc(-n2cc(CN3CCN(C)[C@@H]4CS(=O)(=O)C[C@@H]43)cn2)cc1 | 29.1
O=C(CCn1cccn1)NCCOc1ccc2c(c1)OCO2 | -13.9
Cc1cc(NCc2csc(-c3ccsc3)n2)no1 | -92.1
CC(C)Cc1nc(OCC#N)c(C#N)c2c1CCC2 | 44.9
O=C(Cc1ccsc1)N1CCC(O)(CN2CCc3ccccc3C2)C1 (stereo not given) | 30.8
Cc1cnc(CN(Cc2cccc(O)c2)CC2CC2)cn1 | 65.9
CN(Cc1ccccc1)C(=O)CCS(=O)(=O)c1ccc2c(c1)OCCO2 | 41.4
O=S(=O)(C1CC1)N1CCC2(CC1)CC(Oc1cccnc1)CO2 (stereo not given) | 26.7
Fc1cnc(N2CC[C@@H](N3CCOCC3)[C@@H]2Cc2ccncc2)nc1 | 21.6
CC(NCc1cnc(C2CCC2)s1)c1cccc(-n2ccnc2)c1 (stereo not given) | 29.7
Cc1cc2c(cc1C)OC1(C=C2)CCN(CC(=O)N2CCOCC2)CC1 | 19.5
Cc1ccc(-c2nnc(C(C)N3CCc4cncnc4C3)o2)cc1 (stereo not given) | 22.1
CC(C)c1nnc2n1CC(CNc1cnc3ccccc3n1)CC2 (stereo not given) | 43.4
Cc1ccccc1C(C)NC(=O)c1ccc(=O)n(C)c1 (stereo not given) | 25.5
Cc1noc(C)c1CN(C)C(=O)NC1CCOCC1 | 22.95
CC1CN(CC(=O)NCc2ccccc2)CCN1Cc1nccn1C (stereo not given) | 22.93
CCCc1n[nH]c(C2CN(C(=O)c3n[nH]c4ccccc34)CCO2)n1 (stereo not given) | 21
CCC(NC(=O)NCC(=O)Nc1ccc(F)cc1)c1ccncc1 (stereo not given) | 58.3
c1cncc(CN2CC[C@@H]3[C@@H]2CCN3Cc2ccc3c(c2)OCO3)c1 | -8.51
CS(=O)(=O)Nc1ccn(Cc2ccc(Cl)cc2)n1 | 58.2
CN(C)Cc1cnc2n1CCN(C(=O)C1CC=CC1)CC2 | 36.9
Cc1noc(C2CN(S(=O)(=O)C3CC3)Cc3ccnn3C2)n1 (stereo not given) | 34.6
CN(C(=O)Cc1coc(-c2ccccc2)n1)C1(C#N)CCC1 | 78.3
CC(C)(C)c1nc(CN(Cc2cccnc2)C2CN3CCC2CC3)no1 (stereo not given) | 54.8
CC(C)=CCCC(C)CN1CCC(n2cc(C(=O)NCCO)nn2)CC1 (stereo not given) | 60.9
CC(C)Nc1nc2c(cc1C(=O)O)CCN(Cc1ccsc1)CC2 | 21.4
OCC1(NCc2cnc(-c3cccs3)s2)CCOCC1 | 0.0944

SMILES | INHIBITION [%]
CCOC(=O)N1CCN(c2nc(C)ncc2CC)CC1 | 47.1
N#Cc1ccc(F)cc1Cn1cnc(C2CCC2)cc1=O | -22.3
COc1cccc2c1OCC(Cc1cnc(N)c(C)c1)C2 (stereo not given) | 14.5
Cc1nc(C2CCCN(C(=O)C3=NN(C(C)C)C(=O)CC3)C2)no1 (stereo not given) | 58.3
CC(NC(=O)NCc1cccs1)c1ccc2c(c1)CCC(=O)N2 (stereo not given) | -27.8
COCC1CN(Cc2ccsc2)Cc2cnn(C)c21 (stereo not given) | -0.371
O=C1CC[C@H]2CN(C3CCOCC3)CC[C@H]2N1CCC1=CCCCC1 | 58.5
Cc1noc(C)c1CC(=O)N1CCc2sccc2C1 | 19.2
Cc1noc(-c2ccnc(Oc3ccc(CN4CCCC4)cc3C)c2)n1 | 89
CNC(=O)NC(=O)CN1CCC(c2c[nH]c3ccc(OC)cc23)CC1 | 15.1
Cc1cc(CN(C)C(=O)c2ccc(Cl)cc2N2CCCC2=O)no1 | -9.37
O=C(c1c[nH]cn1)N1CCC(F)(F)C2(CCN(c3cccc(F)c3)C2)C1 (stereo not given) | 21.7
CCOC1COC2(CCN(Cc3cccc(C#N)c3)CC2)C1 (stereo not given) | 29.7
Cc1cnn(CCNCC(=O)NCc2ccccc2)c1 | 18.4
COCCN(CCOC)C(=O)Nc1cc(C(F)(F)F)c[nH]c1=O | 12.7
CC(=O)N1N=C(c2ccccc2)OC1C(=O)NCCN(C(C)C)C(C)C (stereo not given) | 30.3
COC(=O)N1C[C@@H]2CC[C@H]1CN(Cc1cscn1)C2 | -14.8
COCCN1CCCC2(CCN(c3nc(C)nc4ccsc34)C2)C1=O (stereo not given) | 41.8
Cc1ncccc1CNC1CCCN(Cc2noc(C3CC3)n2)C1 (stereo not given) | 46.2
CCN1Cc2ccccc2CC2(CCN(C(=O)N(C)C)CC2)C1=O | 36.5
CC(C)CCn1cc(C(C(=O)O)N2CCC(c3ccncc3)CC2)cn1 (stereo not given) | 23.9
CCCNC(=O)c1c(-n2cnnn2)sc2c1CCC2 | 26.1
CCc1nc(C2CCCN(C(=O)c3cccnc3O)C2)no1 (stereo not given) | 9.14
CCC(=O)Nc1ccc(OCC(=O)N(C)C(C)c2ccon2)cc1 (stereo not given) | 10.7
CCn1cc(CN2CCCN(C(=O)c3ccc(C)nc3)CC2)cn1 | -47.6
COc1c(C2CCCN2C(=O)c2ccc(C#N)cc2)c(C)nn1C (stereo not given) | 7.67
CC(C)c1nccc(CN2CCC(O)(CN3CCCCC3)C2)n1 (stereo not given) | 32.5

SMILES | INHIBITION [%]
Cc1ccc(CN2CCCC3(COCCN(Cc4c[nH]nn4)C3)C2)o1 (stereo not given) | 30.5
CN1CCOC(CNCc2coc(-c3cccc(F)c3)n2)C1 (stereo not given) | 57.8
COCCNc1ccc(CC2CCCNC2)cn1 (stereo not given) | 44.3
CN(C)CCN1CCN(Cc2cccc(C#N)c2)Cc2cccnc21 | -4.32
Cc1nc(CN(C)C2CCN(Cc3ccc(Cl)s3)C2)no1 (stereo not given) | -35.7
Cc1cccc(C(=O)Nc2cccc3c2CCCC3)n1 | -45.5
Cc1ccc(S(=O)(=O)NC(C)(C)CN)c(F)c1 | -21.8
Cc1ccc(CN(C)C(=O)c2cnsn2)cc1 | 65.2
Cc1cccc(CN2C[C@@H]3CN(Cc4ccoc4)CCO[C@@H]3C2)n1 | 23.3
Cc1ccnc(C2CN(c3ncccn3)C2)n1 | 25.15
CCn1cc(-c2cc(C(F)F)n3nc(CCC(=O)O)nc3n2)cn1 | 33.7
CN(C)S(=O)(=O)c1ccc2c(c1)N(Cc1nccn1C)CCC2 | 41.4
Cc1ncc(C(=O)N2CCCC(C(=O)c3nccn3C)C2)c(O)n1 (stereo not given) | -6.01
CC(C)(C)Nc1c(C2CCN(C(=O)C3CC3)CC2)nc2ccccn12 | 26.355
C=C(C)C(=O)N1CCC(C(=O)c2cc(C)cnc2N)CC1 | 68.8
CC(NC(=O)CSCC#N)c1ccc(F)cc1 (stereo not given) | -13.3
Cc1ccc(C(=O)N2Cc3c(CN4CCCCC4)nn(C)c3C2)cc1C | 65.4
CCOc1cc(/C=C/c2ncc(C(=O)O)s2)ccc1O | -6.62
COc1ccc2c(c1)CCN2Cc1nc2c(cnn2C)c(=O)[nH]1 | 33.8
COC(=O)CC1CCCCN1CC(=O)Nc1ccc(F)cc1Cl (stereo not given) | 62.4
O=c1[nH]c2csnc2c(=O)n1Cc1ccc(Br)cc1 | 29.1
O=C(C1CCC1)N1CCN(C(=O)c2cnccn2)[C@H]2CS(=O)(=O)C[C@H]21 | 23.5
CCS(=O)(=O)NCC1Cn2nnc(-c3cccc(C)c3)c2CO1 (stereo not given) | 50.3
COCCn1cnnc1C1CCCN(C(C)C)C1 (stereo not given) | -16.5
